Source: PubChem BioAssay (NCI)
Compounds without any hit were thinned out: in the full panel of roughly 79,000, 15% have a hit. The source made the active and inactive calls. Cut-off read from the data, not from the text of the source: active = growth inhibition above about 70%; inactive = the rest.

Test: NCI Yeast Anticancer Drug Screen. Data for the rad50 strain (AID 155);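 note: 0% = growth of vehicle-only cultures of the same strain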
Conditions: S. cerevisiae rad50 strain growth inhibition; at 1.2 µM; active compounds read high
Procedure, shortened: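 A DNA repair-deficient yeast mutant serves as the test organism; compound-induced growth inhibition is calculated against vehicle-treated cells.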
For `O=C1/C(=C/c2ccccc2)CCCC1CN1CCCCC1` (stereo not drawn), the growth inhibition was 13% (inactive). With `C#CCN(Cc1ccc2nc(N)[nH]c(=O)c2c1)c1ccc(C(=O)NC(CCC(=O)O)C(=O)O)cc1` (stereo not drawn) the growth inhibition was 26% (inactive). For `CCOC1(c2cccc([N+](=O)[O-])c2)c2ccccc2Oc2ccccc21`, the growth inhibition was 1% (inactive). With `O=C(O)CNC(=S)Nc1ccccc1` the growth inhibition was -67% (inactive). With `N/C(=N/N=C/c1cc(Br)cc(Br)c1O)NO` the growth inhibition was -39% (inactive). For `C[Si](C)(C)/C=C/CCNC(C#N)c1ccccc1` (stereo not drawn), the growth inhibition was -14% (inactive). For `CCCCCCCCCCCCCCCCOP(=O)(O)OCC(N)C(=O)O` (stereo not drawn), the growth inhibition was -20% (inactive). For `CC1=C(C(=O)NCc2ccccc2)C(c2ccccc2)C(C(=O)NCc2ccccc2)=C(C)N1`, the growth inhibition was -14% (inactive). In the case of `O=[N+]([O-])c1cc(S(=O)(=O)Nc2ccccc2)ccc1Nc1ccccc1`, the growth inhibition is reported as 11% (inactive). With `COc1cc2ccnc(-c3c4ccccc4c(N)c4c(OC)c(OC)ccc34)c2cc1OC` the growth inhibition was 16% (inactive). With `CCOC(=O)C(Br)C(Br)c1ccccc1Cl` (stereo not drawn) the growth inhibition was 5% (inactive). In the case of `CCOC(=O)C1=C(C)NC(C)=C(C(=O)OCCNC(=O)c2ccc(N=[N+]=[N-])cc2)C1c1ccccc1C(F)(F)F` (stereo not drawn), the growth inhibition is reported as 1% (inactive). With `Cc1cc(C)c(NC(=S)NC(=O)c2ccccc2)cc1C` the growth inhibition was -50% (inactive). For `CNCCCNc1c2ccccc2nc2cccc([N+](=O)[O-])c12`, the growth inhibition was 73% (active). In the case of `COc1c(O)c(C=O)c(Br)c(C=O)c1O`, the growth inhibition is reported as 4% (inactive). For `Cc1c(C)c(C)c(CSC(=N)N)c(C)c1C`, the growth inhibition was -13% (inactive). In the case of `O=C(CSC(=S)N1CCCCC1)Nc1nc2c(s1)CCCC2`, the growth inhibition is reported as -11% (inactive). In the case of `CNC(=O)OCc1c(COC(=O)NC)c(-c2ccc(Cl)cc2)n2c1CCC2`, the growth inhibition is reported as -34% (inactive). For `CC(=O)OC1CC2C(C)(C)C(=O)C=C[C@]2(C)C2CCC3(C)C(=CCC3[C@H](CO)C[C@H](O)C(=O)C(C)(C)O)[C@]12C` (stereo partly drawn), the growth inhibition was -5% (inactive). With `CCCCCCOC(=O)NCCOC(=O)Nc1ccccc1` the growth inhibition was 4% (inactive). With `C[C](C)(C)[Ge]([O][Ge]([c]1ccccc1)[c]1ccccc1)([O][Ge]([c]1ccccc1)[c]1ccccc1)[C](C)(C)C` the growth inhibition was -1% (inactive). In the case of `CCc1c(Cl)c(C)cc(O)c1Cl`, the growth inhibition is reported as -27% (inactive). For `Cc1nc(Nc2ccccc2[N+](=O)[O-])sc1C(=O)CC(=O)C(=O)Nc1c(C(C)C)cccc1C(C)C`, the growth inhibition was -5% (inactive). For `O=[N+]([O-])c1cccc2nc3ccccc3c(NCCCn3ccnc3[N+](=O)[O-])c12`, the growth inhibition was 23% (inactive). In the case of `CCCCCCC(O)CNCc1ccnc2ccc(OC)cc12` (stereo not drawn), the growth inhibition is reported as 5% (inactive). For `Cc1c2cccc(Sc3ccccc3)c2c2c3c(cccc13)[S+](c1ccccc1)C2` (stereo not drawn), the growth inhibition was 25% (inactive). In the case of `C=C1CCC(O)C/C1=C/C=C1\CCCC2(C)C1CCC2C(C)CCCC(C)C` (stereo not drawn), the growth inhibition is reported as -18% (inactive). In the case of `NC1=NNC2(C(N)=N1)c1ccccc1-c1ccccc12`, the growth inhibition is reported as -7% (inactive). In the case of `COc1cc2cc3c4cc(OC)c(OC)cc4cc[n+]3c(C)c2cc1OC`, the growth inhibition is reported as 5% (inactive). For `COC(=O)NC1C(C)OC(OC2C/C=C(/C)C3C=CC4C(OC5CC(OC6CC(O)C(OC7CC(O)C(OC)C(C)O7)C(C)O6)C(O)C(C)O5)C(C)CC(C)C4C3(C)/C(O)=C3\C(=O)OC4(CC(C)C(CO)=CC4/C=C\2C)C3=O)CC1(C)[N+](=O)[O-]` (stereo not drawn), the growth inhibition was 5% (inactive). In the case of `O=C1CSC(c2cccc(Cl)c2)N1c1ccc(-c2ccc(-n3c(-c4ccccc4)nc4ccccc4c3=O)cc2)cc1` (stereo not drawn), the growth inhibition is reported as 2% (inactive). For `CCOC(=O)C(C(=O)OCC)=P(c1ccccc1)(c1ccccc1)c1ccccc1`, the growth inhibition was -58% (inactive). For `COc1ccc(N=CN(C)C)c(C)c1`, the growth inhibition was -1% (inactive). With `Cc1cc(S(=O)(=O)Nc2nnc3cnc4ccccc4n23)c(S)cc1Cl` the growth inhibition was 0% (inactive). In the case of `O=C(Oc1ccc2c(c1)CN(Cc1ccccc1)CO2)c1ccccc1`, the growth inhibition is reported as 2% (inactive). For `CN(C)[C@@H]1C(=O)C(C(N)=O)=C(O)[C@@]2(O)C(=O)C3=C(O)c4c(O)cccc4C[C@H]3C[C@@H]12`, the growth inhibition was -19% (inactive). With `O=[N+]([O-])c1ccc2c(c1)/C(=N/N=C1c3ccccc3Cc3ccccc31)c1cc([N+](=O)[O-])cc([N+](=O)[O-])c1-2` the growth inhibition was -10% (inactive). In the case of `Cc1nc2c(Br)cc(Br)cc2c(=O)n1-c1ccccc1NC1OCC(O)C(O)C1O` (stereo not drawn), the growth inhibition is reported as 0% (inactive). With `Cc1cc(N(CCOS(C)(=O)=O)CCOS(C)(=O)=O)ccc1C=Nc1ccc(-c2nc(Cc3ccccc3)sc2C)cc1` the growth inhibition was 12% (inactive).

Same assay, conditions: S. cerevisiae rad50 strain growth inhibition; at 3.7 µM; active compounds read high
For `O=C1/C(=C/c2ccccc2)CCCC1CN1CCCCC1` (stereo not drawn), the growth inhibition was 26% (inactive). For `C#CCN(Cc1ccc2nc(N)[nH]c(=O)c2c1)c1ccc(C(=O)NC(CCC(=O)O)C(=O)O)cc1` (stereo not drawn), the growth inhibition was 29% (inactive). For `CCOC1(c2cccc([N+](=O)[O-])c2)c2ccccc2Oc2ccccc21`, the growth inhibition was 0% (inactive). With `O=C(O)CNC(=S)Nc1ccccc1` the growth inhibition was -68% (inactive). For `N/C(=N/N=C/c1cc(Br)cc(Br)c1O)NO`, the growth inhibition was -34% (inactive). With `C[Si](C)(C)/C=C/CCNC(C#N)c1ccccc1` (stereo not drawn) the growth inhibition was -28% (inactive). In the case of `CCCCCCCCCCCCCCCCOP(=O)(O)OCC(N)C(=O)O` (stereo not drawn), the growth inhibition is reported as -6% (inactive). With `CC1=C(C(=O)NCc2ccccc2)C(c2ccccc2)C(C(=O)NCc2ccccc2)=C(C)N1` the growth inhibition was 21% (inactive). In the case of `O=[N+]([O-])c1cc(S(=O)(=O)Nc2ccccc2)ccc1Nc1ccccc1`, the growth inhibition is reported as 28% (inactive). In the case of `COc1cc2ccnc(-c3c4ccccc4c(N)c4c(OC)c(OC)ccc34)c2cc1OC`, the growth inhibition is reported as 50% (inactive). For `CCOC(=O)C(Br)C(Br)c1ccccc1Cl` (stereo not drawn), the growth inhibition was 17% (inactive). With `CCOC(=O)C1=C(C)NC(C)=C(C(=O)OCCNC(=O)c2ccc(N=[N+]=[N-])cc2)C1c1ccccc1C(F)(F)F` (stereo not drawn) the growth inhibition was -1% (inactive). For `Cc1cc(C)c(NC(=S)NC(=O)c2ccccc2)cc1C`, the growth inhibition was -52% (inactive). With `CNCCCNc1c2ccccc2nc2cccc([N+](=O)[O-])c12` the growth inhibition was 82% (active). For `COc1c(O)c(C=O)c(Br)c(C=O)c1O`, the growth inhibition was 7% (inactive). With `Cc1c(C)c(C)c(CSC(=N)N)c(C)c1C` the growth inhibition was -10% (inactive). With `O=C(CSC(=S)N1CCCCC1)Nc1nc2c(s1)CCCC2` the growth inhibition was -2% (inactive). In the case of `CNC(=O)OCc1c(COC(=O)NC)c(-c2ccc(Cl)cc2)n2c1CCC2`, the growth inhibition is reported as -42% (inactive). In the case of `CC(=O)OC1CC2C(C)(C)C(=O)C=C[C@]2(C)C2CCC3(C)C(=CCC3[C@H](CO)C[C@H](O)C(=O)C(C)(C)O)[C@]12C` (stereo partly drawn), the growth inhibition is reported as -18% (inactive). For `CCCCCCOC(=O)NCCOC(=O)Nc1ccccc1`, the growth inhibition was 5% (inactive). With `C[C](C)(C)[Ge]([O][Ge]([c]1ccccc1)[c]1ccccc1)([O][Ge]([c]1ccccc1)[c]1ccccc1)[C](C)(C)C` the growth inhibition was 6% (inactive). In the case of `CCc1c(Cl)c(C)cc(O)c1Cl`, the growth inhibition is reported as -30% (inactive). For `Cc1nc(Nc2ccccc2[N+](=O)[O-])sc1C(=O)CC(=O)C(=O)Nc1c(C(C)C)cccc1C(C)C`, the growth inhibition was -16% (inactive). In the case of `O=[N+]([O-])c1cccc2nc3ccccc3c(NCCCn3ccnc3[N+](=O)[O-])c12`, the growth inhibition is reported as 63% (inactive). For `CCCCCCC(O)CNCc1ccnc2ccc(OC)cc12` (stereo not drawn), the growth inhibition was 13% (inactive). With `Cc1c2cccc(Sc3ccccc3)c2c2c3c(cccc13)[S+](c1ccccc1)C2` (stereo not drawn) the growth inhibition was 69% (inactive). With `C=C1CCC(O)C/C1=C/C=C1\CCCC2(C)C1CCC2C(C)CCCC(C)C` (stereo not drawn) the growth inhibition was -9% (inactive). In the case of `NC1=NNC2(C(N)=N1)c1ccccc1-c1ccccc12`, the growth inhibition is reported as -12% (inactive). In the case of `COc1cc2cc3c4cc(OC)c(OC)cc4cc[n+]3c(C)c2cc1OC`, the growth inhibition is reported as 1% (inactive). For `COC(=O)NC1C(C)OC(OC2C/C=C(/C)C3C=CC4C(OC5CC(OC6CC(O)C(OC7CC(O)C(OC)C(C)O7)C(C)O6)C(O)C(C)O5)C(C)CC(C)C4C3(C)/C(O)=C3\C(=O)OC4(CC(C)C(CO)=CC4/C=C\2C)C3=O)CC1(C)[N+](=O)[O-]` (stereo not drawn), the growth inhibition was 16% (inactive). In the case of `O=C1CSC(c2cccc(Cl)c2)N1c1ccc(-c2ccc(-n3c(-c4ccccc4)nc4ccccc4c3=O)cc2)cc1` (stereo not drawn), the growth inhibition is reported as 6% (inactive). For `CCOC(=O)C(C(=O)OCC)=P(c1ccccc1)(c1ccccc1)c1ccccc1`, the growth inhibition was 0% (inactive). In the case of `COc1ccc(N=CN(C)C)c(C)c1`, the growth inhibition is reported as 1% (inactive). In the case of `Cc1cc(S(=O)(=O)Nc2nnc3cnc4ccccc4n23)c(S)cc1Cl`, the growth inhibition is reported as 0% (inactive). For `O=C(Oc1ccc2c(c1)CN(Cc1ccccc1)CO2)c1ccccc1`, the growth inhibition was 2% (inactive). With `CN(C)[C@@H]1C(=O)C(C(N)=O)=C(O)[C@@]2(O)C(=O)C3=C(O)c4c(O)cccc4C[C@H]3C[C@@H]12` the growth inhibition was -25% (inactive). In the case of `O=[N+]([O-])c1ccc2c(c1)/C(=N/N=C1c3ccccc3Cc3ccccc31)c1cc([N+](=O)[O-])cc([N+](=O)[O-])c1-2`, the growth inhibition is reported as 60% (inactive). For `Cc1nc2c(Br)cc(Br)cc2c(=O)n1-c1ccccc1NC1OCC(O)C(O)C1O` (stereo not drawn), the growth inhibition was 6% (inactive). For `Cc1cc(N(CCOS(C)(=O)=O)CCOS(C)(=O)=O)ccc1C=Nc1ccc(-c2nc(Cc3ccccc3)sc2C)cc1`, the growth inhibition was 23% (inactive).
